# Measurements: PubChem BioAssay
# Inconclusive results are not listed. Activity calls are given as the source filed them.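 The calls were made as follows, unless noted: active = normalized viability below 100% at a tested concentration; inactive = the rest.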
# Tests used:
# [1] = growth inhibition of DIPG glioma cells, dose response, cell-based, SU-DIPG-XVII, MIPE5.0, CellTiter-Glo, qHTS (AID 1347060; cut-off not given, nearly all actives have AC50 up to about 26 µM;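 as to AC50: cells exposed to compound for 48 hours before viability readout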); settings: SU-DIPG-XVII viability, CellTiter-Glo ATP luminescence
# [2] = growth inhibition of DIPG glioma cells, dose response, cell-based, SU-DIPG-XIII, MIPE4.0, CellTiter-Glo, qHTS (AID 1347061; cut-off not given, nearly all actives have AC50 up to about 37 µM;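 also: cells exposed to compound for 48 hours before readout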); settings: SU-DIPG-XIII viability, CellTiter-Glo ATP luminescence
# [3] = growth inhibition of DIPG glioma cells, dose response, cell-based, SU-DIPG-IV, MIPE4.0, CellTiter-Glo, qHTS (AID 1347063; cut-off not given, nearly all actives have AC50 up to about 30 µM;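 also: compound exposure lasted 48 hours before the viability readout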); settings: SU-DIPG-IV viability, CellTiter-Glo ATP luminescence
# [4] = growth inhibition of DIPG glioma cells, dose response, cell-based, SU-DIPG-XIII, MIPE5.0, CellTiter-Glo, qHTS (AID 1347064; cut-off not given, nearly all actives have AC50 up to about 23 µM;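 as to AC50: cells exposed to compound for 48 hours before the viability read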); settings: SU-DIPG-XIII viability, CellTiter-Glo ATP luminescence
# [5] = viability loss in pontine glioma line – cell-based, SU-DIPG-XXV, MIPE5.0, CellTiter-Glo, qHTS, dose response (AID 1347065; cut-off not given, nearly all actives have AC50 up to about 26 µM;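 also: cells exposed to compound for 48 hours before ATP readout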); settings: CellTiter-Glo ATP luminescence
# [6] = SU-DIPG-VI glioma cell viability, MIPE4.0 library, CellTiter-Glo luminescence, qHTS (AID 1347066; cut-off not given, nearly all actives have AC50 up to about 30 µM;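 also: cells exposed to compound for 48 hours before readout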); settings: CellTiter-Glo ATP luminescence
# [7] = JHH-DIPG-1 glioma cell viability, MIPE5.0 library, CellTiter-Glo luminescence, qHTS (AID 1347067; cut-off not given, nearly all actives have AC50 up to about 26 µM;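 also: cells exposed to compound for 48 hours before readout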); settings: JHH-DIPG-1 glioma viability, CellTiter-Glo ATP luminescence
# [8] = SU-DIPG-XXV glioma cell viability, MIPE5.0 library, qHTS (AID 1347068; cut-off not given, nearly all actives have IC50 up to about 30 µM;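 as to IC50: cells exposed to compound for 48 hours before viability readout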)
# [9] = growth inhibition of DIPG glioma cells, dose response, cell-based, JHH-DIPG-1, MIPE4.0, CellTiter-Glo, qHTS (AID 1347062; cut-off not given, nearly all actives have AC50 up to about 27 µM;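 as to AC50: cells exposed to compound for two days before readout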); settings: JHH-DIPG-1 viability, CellTiter-Glo ATP luminescence
# [10] = sensitizers of A549 cells to miR-34 induction, primary screen, imaging, A549 dox-inducible miR-34, nuclei and caspase counts (AID 1347080;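 active = compounds whose cell count with miR-34 switched on is under 0.7 times the count with it off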); settings: A549 miR-34 inducible, Hoechst nuclei count, 48 h
# [11] = survival rescue of mitochondrial mutant cells in low glucose, primary screen, MELAS cybrids, Rieske KO mouse fibroblasts, CellTiter-Glo (AID 1508586;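 active = mean z-score across replicates of 1.96 or higher in either the MELAS or the Rieske mutant cell line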;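 also: z relative to plate mean and SD of compound and empty wells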)
# [12] = modifiers of HSF1 nuclear foci, imaging, Selleck Cancer Library (AID 1347162; in the data active = plate-normalised HSF1 focus index below about 0.46); settings: human cells, at 10 µM; SSMD: measured here: HSF1 foci SSMD mean; cell count: measured here: cell number; plate-normalised HSF1 focus index: stronger effect = lower value
# [13] = ovarian cancer cell viability with rucaparib, profiling panel, oncology-focused library, rucaparib conditional (AID 1508598); settings: patient-derived ovarian cancer cells, CellTiter-Glo viability, 144 h, stronger effect = lower value
# [14] = stronger effect = lower value, cell number ratio, induced over uninduced
# [15] = measured here: relative caspase fold change +Dox/-Dox
# [16] = measured here: total cells with miR-34 induction, stronger effect = lower value
# [17] = measured here: total cells without miR-34 induction
# [18] = MELAS cybrid survival, CellTiter-Glo 48 h, stronger effect = higher value
# [19] = Rieske KO mouse fibroblast survival, CellTiter-Glo 72 h
smiles,measurement,setting,value
C[C@](Cc1c[nH]c2ccccc12)(NC(=O)OC1C2CC3CC(C2)CC1C3)C(=O)NC[C@H](NC(=O)CCC(=O)O)c1ccccc1 (stereo not given in full),outcome,[1],inactive
same,outcome,[2],inactive
same,outcome,[3],inactive
same,outcome,[4],inactive
same,outcome,[5],inactive
same,outcome,[6],inactive
same,outcome,[7],inactive
same,outcome,[8],inactive
COc1ccc(-n2c(C)c([N+](=O)[O-])c3ccc(O)cc32)cc1,outcome,[1],inactive
same,AC50,[2],4690 nM (active)
same,outcome,[9],inactive
same,outcome,[5],inactive
same,outcome,[6],inactive
same,outcome,[7],inactive
same,outcome,[8],inactive
same,fold change,[10]; [14],0.881 (inactive)
same,fold change,[10]; [15],0.334
same,cell count,[10]; [16],6450
same,cell count,[10]; [17],7330
same,z-score,[11]; [18],0.252 (inactive)
same,z-score,[11]; [19],-3.43
C[C@@]1(C(=O)Nc2ccc(F)nc2)CCCN1c1nc(Nc2cc(C3CC3)[nH]n2)c2cccn2n1,AC50,[1],263 nM (active)
same,AC50,[2],7430 nM (active)
same,AC50,[3],83.3 nM (active)
same,AC50,[4],20.9 nM (active)
same,AC50,[5],13.2 nM (active)
same,AC50,[7],186 nM (active)
same,IC50,[8],74.2 nM (active)
O=C(O)CCC1CCC(c2cc(F)ccc2F)(S(=O)(=O)c2ccc(Cl)cc2)CC1 (stereo not given),outcome,[1],inactive
same,AC50,[2],18700 nM (active)
same,AC50,[9],16600 nM (active)
same,outcome,[4],inactive
same,AC50,[6],6620 nM (active)
same,outcome,[7],inactive
same,fold change,[10]; [14],0.867 (inactive)
same,fold change,[10]; [15],0.588
same,cell count,[10]; [16],8810
same,cell count,[10]; [17],10200
same,SSMD,[12],1.51
same,cell count,[12],7050
same,plate-normalised HSF1 focus index,[12],1.09 (inactive)
same,z-score,[11]; [18],-0.308 (inactive)
same,z-score,[11]; [19],0.781
same,viability,"[13]; at 0.000305 µM, OCI-C5x cells, with rucaparib 10 µM, 100% = cells with rucaparib alone",114% (inactive)
same,viability,"[13]; at 0.000305 µM, OCI-C5x cells, without rucaparib",121% (inactive)
same,viability,"[13]; at 0.000305 µM, OCI-P5x cells, with rucaparib 20 µM, 100% = cells with rucaparib alone",110% (inactive)
same,viability,"[13]; at 0.000305 µM, OCI-P5x cells, without rucaparib",108% (inactive)
same,viability,"[13]; at 0.00122 µM, OCI-C5x cells, with rucaparib 10 µM, 100% = cells with rucaparib alone",123% (inactive)
same,viability,"[13]; at 0.00122 µM, OCI-C5x cells, without rucaparib",121% (inactive)
same,viability,"[13]; at 0.00122 µM, OCI-P5x cells, with rucaparib 20 µM, 100% = cells with rucaparib alone",113% (inactive)
same,viability,"[13]; at 0.00122 µM, OCI-P5x cells, without rucaparib",102% (inactive)
same,viability,"[13]; at 0.00488 µM, OCI-C5x cells, with rucaparib 10 µM, 100% = cells with rucaparib alone",110% (inactive)
same,viability,"[13]; at 0.00488 µM, OCI-C5x cells, without rucaparib",120% (inactive)
same,viability,"[13]; at 0.00488 µM, OCI-P5x cells, with rucaparib 20 µM, 100% = cells with rucaparib alone",107% (inactive)
same,viability,"[13]; at 0.00488 µM, OCI-P5x cells, without rucaparib",105% (inactive)
same,viability,"[13]; at 0.0195 µM, OCI-C5x cells, with rucaparib 10 µM, 100% = cells with rucaparib alone",115% (inactive)
same,viability,"[13]; at 0.0195 µM, OCI-C5x cells, without rucaparib",104% (inactive)
same,viability,"[13]; at 0.0195 µM, OCI-P5x cells, with rucaparib 20 µM, 100% = cells with rucaparib alone",104% (inactive)
same,viability,"[13]; at 0.0195 µM, OCI-P5x cells, without rucaparib",104% (inactive)
same,viability,"[13]; at 0.0781 µM, OCI-C5x cells, with rucaparib 10 µM, 100% = cells with rucaparib alone",108% (inactive)
same,viability,"[13]; at 0.0781 µM, OCI-C5x cells, without rucaparib",112% (inactive)
same,viability,"[13]; at 0.0781 µM, OCI-P5x cells, with rucaparib 20 µM, 100% = cells with rucaparib alone",102% (inactive)
same,viability,"[13]; at 0.0781 µM, OCI-P5x cells, without rucaparib",93.6% (active)
same,viability,"[13]; at 0.313 µM, OCI-C5x cells, with rucaparib 10 µM, 100% = cells with rucaparib alone",113% (inactive)
same,viability,"[13]; at 0.313 µM, OCI-C5x cells, without rucaparib",113% (inactive)
same,viability,"[13]; at 0.313 µM, OCI-P5x cells, with rucaparib 20 µM, 100% = cells with rucaparib alone",99.9% (active)
same,viability,"[13]; at 0.313 µM, OCI-P5x cells, without rucaparib",89.3% (active)
same,viability,"[13]; at 1.25 µM, OCI-C5x cells, with rucaparib 10 µM, 100% = cells with rucaparib alone",113% (inactive)
same,viability,"[13]; at 1.25 µM, OCI-C5x cells, without rucaparib",109% (inactive)
same,viability,"[13]; at 1.25 µM, OCI-P5x cells, with rucaparib 20 µM, 100% = cells with rucaparib alone",94.5% (active)
same,viability,"[13]; at 1.25 µM, OCI-P5x cells, without rucaparib",87.7% (active)
same,viability,"[13]; at 5 µM, OCI-C5x cells, with rucaparib 10 µM, 100% = cells with rucaparib alone",114% (inactive)
same,viability,"[13]; at 5 µM, OCI-C5x cells, without rucaparib",107% (inactive)
same,viability,"[13]; at 5 µM, OCI-P5x cells, with rucaparib 20 µM, 100% = cells with rucaparib alone",84.8% (active)
same,viability,"[13]; at 5 µM, OCI-P5x cells, without rucaparib",76.9% (active)
